Assay results published in PubChem BioAssay AID2391 (Southern Research Specialized Biocontainment Screening …, 2010).
Values joined by “and” are separate entries in the source; they are usually repeats but may differ in a detail not shown here. Equal values may be shown once. In all, about 310,000 compounds went through this assay and about 410 (0.13%) were called active. Another 2% or so got no clear call; they are omitted. A selection follows. Results with a measured potency or affinity are listed apart. Values without a mark were called inactive. The rule behind the calls is not given here.

Experiment: inhibition of RSV-induced cytopathic effect – HEp-2 cells, primary 10 µM value included (AID 2391)
Details: at 10 µM, hits give high values
Work on `NC(=O)c1ccc(OCC2CCCO2)cc1` (stereo unspecified) yielded a CPE inhibition of 0.89%. Compound `Cc1cccc(COCC(CC(C)C)N2CCN(C(=O)c3ccc(C(C)(C)C)cc3)CCC2=O)c1` (stereo unspecified) has a CPE inhibition of -2.89%. Compound `COCCn1c(-c2ccccc2)nc2oc3ccccc3c(=O)c2c1=O` has a CPE inhibition of 1.49%. For `O=C(c1ccccc1Br)N1N=C(c2ccccc2)CC1c1ccccc1F` (stereo unspecified), the CPE inhibition was 13.7%. Compound `Cc1c(C)c2ccc(OCC(=O)NCc3ccccn3)cc2oc1=O` has a CPE inhibition of 1.94%. For `Cc1cc(=O)oc(C)c1C(=O)NCCc1ccccc1`, the CPE inhibition was -0.07%. For `CCC(=O)Nc1sc2c(c1C(=O)OC)CCN(Cc1ccccc1)C2`, the CPE inhibition was -0.39%. In the case of `Cc1ccc(C(CC(=O)O)C2CCOC(C)(C)C2)cc1` (stereo unspecified), the CPE inhibition is reported as 0.31%. In the case of `c1ccc(Cn2nnc3c(N4CCOCC4)ncnc32)cc1`, the CPE inhibition is reported as 1.51%. `c1ccc(Cn2nnc3c(N4CCCC4)ncnc32)cc1` gave a CPE inhibition of -0.08%. Work on `Cc1nnc2sc(-c3cccc(F)c3)nn2c1=O` yielded a CPE inhibition of 0.29%. For `CC(C)CN1CCN(Cc2cnc(-c3ccc(Cl)cc3)nc2)CC1CCO` (stereo unspecified), the CPE inhibition was 19.2%. Compound `O=C(Nc1nnc(C2=COCCO2)o1)c1ccc([N+](=O)[O-])cc1` has a CPE inhibition of 0.76%. In the case of `CCc1cccc(C)c1NC(=O)C1CC=CCC1C(=O)O` (stereo unspecified), the CPE inhibition is reported as -1.43%. `O=c1oc(/C=C/c2ccco2)nc2sc3c(c12)CCC3` gave a CPE inhibition of 2.04%. Work on `COc1ccc(/C=C/c2nc3sc4c(c3c(=O)o2)CCC4)cc1` yielded a CPE inhibition of 2.5%. With `Cc1ccc(OCC(=O)N2c3ccccc3CC2C)c([N+](=O)[O-])n1` (stereo unspecified) the CPE inhibition was -0.02%. With `COc1ccc(/C(C)=N/Nc2ccc(C(=O)O)cc2)c(OC)c1` the CPE inhibition was 1.98%. Work on `COc1ccc(OC)c(/C(C)=N/Nc2ccc(C(=O)O)cc2)c1` yielded a CPE inhibition of 0.2%. In the case of `CCN(CC)CCOc1ccc2c(c1)C(=NNC(=O)c1ccccn1)c1cc(OCCN(CC)CC)ccc1-2`, the CPE inhibition is reported as -1.74%. For `O=C(NN=C1c2ccccc2-c2ccccc21)c1ccccn1`, the CPE inhibition was 1.09%. Work on `COc1ccc2[nH]c(C)c(C(=O)CN3CCN(C/C=C/c4ccccc4)CC3)c2c1` yielded a CPE inhibition of 4.44%. For `CC(C)C1Cc2c(sc3c2c(=O)n(-c2ccccc2)c2n[nH]c(=S)n32)CO1` (stereo unspecified), the CPE inhibition was 2.95%. With `CC(/C=N/NC(=O)c1cc(-c2ccc(C)o2)[nH]n1)=C\c1ccccc1` the CPE inhibition was 0.3%. `COc1cccc(NC(=O)NCCCCc2ccccc2)c1` showed a CPE inhibition of 6.21%. For `CC(C)(C)c1ccc(O)c(O)c1`, the CPE inhibition was 3.31%. Work on `Cc1cc(C(C)(C)C)c(O)c(C(C)(C)C)c1` yielded a CPE inhibition of -0.15%. `NNC(=O)c1csc(-c2cccc(C(F)(F)F)c2)n1` gave a CPE inhibition of 9.01%. Compound `O=C(c1cc(Br)ccc1OC(F)F)N1CCN2CCCC2C1` (stereo unspecified) has a CPE inhibition of 0.87%. For `CCn1ncc(/C=C/C(=O)Nc2c(C)nn(Cc3ccc(Cl)cc3Cl)c2C)c1C`, the CPE inhibition was 0.17%. Work on `O=C(O)/C=C/c1ccc(O)c(O)c1` yielded a CPE inhibition of 0.47%. For `O=C(/C=C/c1ccc(O)c(O)c1)O[C@@H]1C[C@](O)(C(=O)O)C[C@@H](O)[C@H]1O`, the CPE inhibition was 39.5% and 4.56%. Work on `COc1cc(OC)cc(C(=O)NC(=S)N2CCCCC2c2cccnc2)c1` (stereo unspecified) yielded a CPE inhibition of -0.07%. For `CCN1CCN(c2ccc(S(=O)(=O)N3CCCCC3)cc2NC(=O)CC(C)c2ccccc2)CC1` (stereo unspecified), the CPE inhibition was -2.47%. In the case of `Cc1ccsc1C(=O)OCC(=O)NC1CCCCC1C` (stereo unspecified), the CPE inhibition is reported as 1.57%. For `CC1CN(C(C)C)C(C)CC1OC(=O)c1ccccc1` (stereo unspecified), the CPE inhibition was -0.34%. Compound `COC(=O)c1ccc(COn2c(=O)c(C)[n+]([O-])c3ccccc32)cc1` has a CPE inhibition of 2.27%. `O=C(COc1ccc(Br)cc1Cl)NNC(=O)c1ccccc1` gave a CPE inhibition of -0.21%. In the case of `O=c1[nH]c(COc2ccc(Cl)cc2Cl)nc2ccccc12`, the CPE inhibition is reported as 20.4%. With `Cc1nc2c(C)cccn2c(=O)c1NC(=O)c1ccc2c(c1)OCO2` the CPE inhibition was -0.9%. For `COc1cccc(CN(C(=O)c2ccccc2)C2CCS(=O)(=O)C2)c1` (stereo unspecified), the CPE inhibition was 1.28%. Work on `N#CC(c1ccccc1)c1cccc(Cl)n1` (stereo unspecified) yielded a CPE inhibition of -0.33%. Work on `O=C1CC(c2ccccc2)CN1C(=O)c1ccccc1` (stereo unspecified) yielded a CPE inhibition of 0.02%. With `COc1ccc(C(=O)N2CC(c3ccccc3)CC2=O)cc1` (stereo unspecified) the CPE inhibition was 1.75%. For `Cc1c(C(=O)N2CCC(C)CC2)sc2ncn(CC(=O)N3CCC(C)CC3)c(=O)c12`, the CPE inhibition was 3.53%. Work on `Cc1ccc(-c2nnn(CC(=O)N(CC(=O)NC3CCCC3)c3ccc(F)cc3)n2)o1` yielded a CPE inhibition of 2.25%. `CC1Cc2ccccc2N1S(=O)(=O)c1cccc(C(=O)NCCCO)c1` (stereo unspecified) showed a CPE inhibition of -0.32%. Compound `Cc1cc(C[n+]2ncsc2N)c2ncccc2c1` has a CPE inhibition of 18.8%. With `Cc1cc(C[n+]2cc(Br)ccc2N)c2ncccc2c1` the CPE inhibition was 81%. Compound `Nc1scn[n+]1Cc1cccc2cccnc12` has a CPE inhibition of 19.5%. Work on `Nc1ccc(Cl)c[n+]1Cc1cccc2cccnc12` yielded a CPE inhibition of 50.2%. `CCCC(=O)OC1CC(C)N(C(=O)c2ccccc2)c2ccc(C)cc21` (stereo unspecified) showed a CPE inhibition of 7.5%. In the case of `COc1ccc(CCNC(=O)COc2cc(C)cc3oc(=O)cc(C)c23)cc1`, the CPE inhibition is reported as 2.6%. In the case of `Cc1c(-c2ccccc2)nc2ccccc2c1C(=O)O`, the CPE inhibition is reported as 0.81%. Compound `Cc1c(-c2ccccc2Cl)nc2ccccc2c1C(=O)O` has a CPE inhibition of 1.54%. `NC(=O)CC(NC(=O)Cc1ccc(Br)cc1)c1ccc(NCCN2CCCC2)c([N+](=O)[O-])c1` (stereo unspecified) gave a CPE inhibition of 0.07%. `CC(Oc1ccc(Cl)cc1Cl)C(=O)NNC(=O)C(=O)N1CCCC1` (stereo unspecified) gave a CPE inhibition of 7.07%. Work on `COC(=O)NNC(=O)C(C)Oc1ccc(Cl)cc1Cl` (stereo unspecified) yielded a CPE inhibition of 0.74%. `COc1ccc(C(=O)OCCc2ccc(O)cc2)cc1` showed a CPE inhibition of 1.11%. `COc1ccc(CCn2c(C)cc(C(=O)COC(=O)c3ccc(NC(=O)CC#N)cc3)c2C)cc1` gave a CPE inhibition of 4.94%. Work on `Cc1cc(-c2cc(C(=O)NCc3ccccc3)on2)nc(S(C)(=O)=O)n1` yielded a CPE inhibition of 2.46%. `Cc1ccccc1N(C(=O)CNC(=O)c1ccco1)C(C(=O)NC1CCCCC1)c1ccncc1` (stereo unspecified) showed a CPE inhibition of 0.97%. In the case of `CC(=O)NCCNC(=O)c1ccc(Cn2c(=O)[nH]c3ccsc3c2=O)cc1`, the CPE inhibition is reported as 0.58%. Compound `O=[N+]([O-])c1ccc(Cl)c(S(=O)(=O)Nc2ccc(-c3ccc(N4CCOCC4)nn3)cc2)c1` has a CPE inhibition of 0.86%. Compound `O=S(=O)(Nc1ccc(-c2ccc(N3CCOCC3)nn2)cc1)c1cc(Cl)ccc1Cl` has a CPE inhibition of 1.29%. With `O=[N+]([O-])c1ccc(Cl)c(S(=O)(=O)Nc2cccc(-c3ccc(N4CCCC4)nn3)c2)c1` the CPE inhibition was 55%. Work on `Cc1ccc([N+](=O)[O-])cc1S(=O)(=O)Nc1cccc(-c2ccc(N3CCOCC3)nn2)c1` yielded a CPE inhibition of 30.8%. With `COc1ccccc1OCCn1ccnc1` the CPE inhibition was 0.82%. For `O=C(CC1C(=O)NCCN1Cc1cccc(Oc2ccccc2)c1)NCCn1cccn1` (stereo unspecified), the CPE inhibition was 1.61%. `CCn1ncc(CNC(=O)C2(C)CC2(Cl)Cl)c1C` (stereo unspecified) gave a CPE inhibition of 2.51%. With `O=C(O)/C=C/C(=O)NCCC(c1ccccc1)c1ccccc1` the CPE inhibition was -0.16%. `O=C(Nc1ccccc1)Nc1ccc(NC(=O)c2ccccc2O)cc1` gave a CPE inhibition of 1.31%. For `O=C(Nc1cccnc1)c1ccc(Cl)c(S(=O)(=O)N2CCCCC2)c1`, the CPE inhibition was 10.1%. With `COc1cc(/C=C/c2cc(C(=O)O)c3ccccc3n2)cc(OC)c1O` the CPE inhibition was -0.63%. `CCOc1cc(/C=C/c2cc(C(=O)O)c3ccccc3n2)ccc1OC` showed a CPE inhibition of 4.82%. Work on `COc1ccc(C2NC(=O)NC(C)=C2C(C)=O)cc1` (stereo unspecified) yielded a CPE inhibition of 2.63%. For `Cc1cc(Nc2ccccc2)nc(-c2ccccc2O)n1`, the CPE inhibition was 21.2%. In the case of `Cc1cc(Nc2ccc(Cl)cc2)nc(-c2ccccc2O)n1`, the CPE inhibition is reported as 14.1%. Compound `C[C@H]1CCC(=O)N(CCSc2ccc(Br)cc2)CC1` has a CPE inhibition of 0.08%. For `CC(C)(C)c1n[nH]c2c1CCCC2`, the CPE inhibition was 3.59%. Compound `COc1ccc2c(c1)Cc1sc(NC(=O)c3cccs3)nc1-2` has a CPE inhibition of 7.1%. In the case of `COc1ccc2c(c1)-c1nc(NC(=O)c3ccco3)sc1CC2`, the CPE inhibition is reported as 45.2%. With `Cc1nnc(SCC(=O)N2CCc3ccccc3C2)n1-c1ccccc1` the CPE inhibition was 2.35%. In the case of `COc1ccc(CNC(=O)C(C)Sc2nc3ccccc3c(=O)n2CCCN2CCOCC2)cc1` (stereo unspecified), the CPE inhibition is reported as -1.12%. Compound `Cc1cc(C)c(NC(=O)CSc2nc3ccccc3c(=O)n2CCCN2CCOCC2)c(C)c1` has a CPE inhibition of -0.42%. In the case of `C/C(N)=C(/C#N)C(=O)COC(=O)C(NS(=O)(=O)c1ccc(Cl)cc1)C(C)O` (stereo unspecified), the CPE inhibition is reported as 0.82%. Work on `Cc1cc(C(=O)N2CCCC(N3CCN(c4cccc(Cl)c4)CC3)C2)nn1C` (stereo unspecified) yielded a CPE inhibition of -0.33%. Work on `Cc1ccc(OCCCn2ccnc2)cc1C` yielded a CPE inhibition of 0.08%. Work on `COc1cc(N)c(Cl)cc1C(=O)OCC(=O)Nc1cccnc1Cl` yielded a CPE inhibition of 0.52%. Compound `COc1cc2c(cc1OC)[C@H](C)N(C(=O)CSc1nc(O)c(C(C)C)c(=O)[nH]1)CC2` has a CPE inhibition of 0.69%. In the case of `O=C(/C=C/c1c(F)cccc1Cl)N1CCOCC1`, the CPE inhibition is reported as 0.12%. `O=C(/C=C/c1ccc(OCCCF)cc1)N1CCOCC1` gave a CPE inhibition of 2.87%. `Cc1cc(C)n(-c2ccc(C(=O)OCC(=O)NCc3ccc(F)cc3)cc2)n1` gave a CPE inhibition of 0.92%. `Cc1nc(-c2noc(-c3cccc(Cl)c3)n2)c(C(F)(F)F)o1` showed a CPE inhibition of 1.74%. In the case of `CC(C(=O)N1CCc2ccccc21)n1cccc1` (stereo unspecified), the CPE inhibition is reported as 1.93%. `CC(Nc1ccc2c(c1)OCCO2)C(=O)N1CCc2ccccc21` (stereo unspecified) gave a CPE inhibition of 3.03%.
